Sfp inh: qHTS Assay for Inhibitors of Bacillus subtilis Sfp phosphopantetheinyl transferase (PPTase) | 4'-phosphopantetheinyl transferase ffp (Bacillus subtilis), Q9F4F7 | Biochemical Sfp PPTase activity, qHTS | Potency, µM, usual class: inhibitors | 310,000 compounds, 3.5% hits | AID 1490, 2009;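 further: the enzyme is Sfp with the accession as filed and its product quenches rhodamine fluorescence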
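Sfp 15 nM + cpd, 15 min RT; start w/ rhodamine-CoA 5 uM, BHQ-2-YbbR 12.5 uM (final); 50 mM Hepes pH 7.6, 10 mM MgCl2, 0.01% NP-40, 0.01% BSA; read 525/598 nm at 0 and 30 min.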
HP1b binding inh: HTS for Inhibitors of HP1-beta Chromodomain Interactions with Methylated Histone Tails. Potency, µM (top dose mostly 114 µM), actives largely listed as inhibitors. AID 540317, 2011. Chromobox protein homolog 1 (Homo sapiens), P83916. 390,000 compounds, 0.56% hits. AlphaScreen HP1-beta / biotin-H3K9me3 peptide binding; further: nearly all actives have a fitted effect of over 70% in size
Target sequence (P83916 whole entry, looked up): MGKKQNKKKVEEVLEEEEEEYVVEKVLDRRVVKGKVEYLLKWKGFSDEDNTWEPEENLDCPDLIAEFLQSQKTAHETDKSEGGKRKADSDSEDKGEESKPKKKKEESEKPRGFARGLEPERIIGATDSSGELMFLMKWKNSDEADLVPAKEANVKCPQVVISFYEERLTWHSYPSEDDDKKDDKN
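HP1-beta protein (50 nM final) preincubated 30 min at room temperature with biotinylated H3(1-18)K9me3 peptide (50 nM) in PBS pH 7.4, 0.01% Tween-20, then compound added for 30 min. AlphaScreen streptavidin donor/nickel chelate acceptor beads (10 ug/mL final), 30 min dark, luminescence read.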
BAZ2B block: qHTS Assay for Inhibitors of BAZ2B | AlphaScreen BAZ2B-H3K14Ac peptide displacement | 360,000 compounds, 4.4% hits | AID 504333, 2011 | Potency, µM (doses to about 114 µM), usual class: inhibitors; further: nearly all actives have a fitted effect of over 60% in size
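Complex of BAZ2B and biotin-H3K14Ac (50 nM apiece) forms over 30 min at RT, then faces library compounds up to 110 uM for another 30 min; AlphaScreen beads added, 20 min dark incubation, luminescence read.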
G9a block: qHTS Assay for Inhibitors of Histone Lysine Methyltransferase G9a; Histone-lysine N-methyltransferase EHMT2 (Homo sapiens), Q96KQ7; G9a H3K9 monomethylation, AlphaScreen, 2 h; Potency, µM (top dose mostly 102 µM), actives largely listed as inhibitors; 350,000 compounds, 8.8% hits; AID 504332, 2011; further: nearly all actives have a fitted effect of over 75% in size
Target sequence (Q96KQ7 913-1193 limits assumed): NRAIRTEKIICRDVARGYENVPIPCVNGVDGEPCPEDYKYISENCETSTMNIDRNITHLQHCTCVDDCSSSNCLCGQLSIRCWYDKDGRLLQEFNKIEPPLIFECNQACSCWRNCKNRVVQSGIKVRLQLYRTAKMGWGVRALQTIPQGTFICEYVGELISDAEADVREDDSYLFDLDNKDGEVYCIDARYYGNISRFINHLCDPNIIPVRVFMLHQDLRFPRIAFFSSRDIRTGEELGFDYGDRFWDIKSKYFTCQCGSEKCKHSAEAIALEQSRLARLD
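Using a bead-based AlphaScreen, monomethylated H3K9 product from 2 h room-temperature reactions (G9a 20 nM, peptide 500 nM, SAM 20 uM) was detected with 0.5 ug/mL rabbit anti-H3K9me1 antibody.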
JMJD2A Tudor: qHTS Assay for Inhibitors of JMJD2A-Tudor Domain. Lysine-specific demethylase 4A (Homo sapiens), O75164. AlphaScreen JMJD2A-Tudor / H3K4me3 peptide binding. Potency, µM (series often up to 114 µM), usual class: inhibitors. 390,000 compounds, 4.4% hits. AID 504339, 2011; further: nearly all actives have a fitted effect of over 50% in size
Hits are given with their value; 0 = inactive; ? = inconclusive; - = no result shown; [ ] = another dose, or the depositor's remark. The list is not random: actives were taken first. Their share in the collection is about 12%. The call rests on the fitted dose curve; in most records, active means well fitted curve in the direction sought with a large enough effect; inconclusive means small, poorly fitted or top-dose-only effect, or another doubt; inactive means no such curve, though single readings can be large; an effect the other way counts as inactive or inconclusive.

SMILES | Sfp inh | HP1b binding inh | BAZ2B block | G9a block | JMJD2A Tudor
CCC(=O)N(Cc1cc(=O)[nH]c2ccccc12)c1ccc(C)cc1C | 0 | 0 | 0 | 71µM | 0
CSc1cccc(NC(=O)c2[nH]c(C)c(C(C)=O)c2C)c1 | 0 | ? | 50.1µM | ? | 0
CCOc1ccccc1OCCN1CCC(Cc2ccccc2)CC1 | 0 | 0 | 56µM | 16µM | 45µM
COc1ccc(N=c2cc(-c3ccc(OC)cc3)oc3ccccc23)cc1 | ? | 0 | 28µM | 14µM | 40µM
O=c1cc(-c2ccccc2)nc2nc(SCc3ccccc3)[nH]n12 | 0 | 0 | 79µM | 0[12.7 µM] | ?
CCOc1cc(C(=S)N2CCOCC2)ccc1OC(=O)c1ccccc1 | 79.4µM | 0 | ? | 22.4µM | 0
C=CCNC(=S)/C(=C(\[O-])c1ccc(Cl)cc1)[n+]1ccccc1 | 8.91µM | 0 | 0 | - | 0
CCOC(=O)c1c(C)n(-c2ccc(C)cc2)c2c(C(C(C)=O)C(=O)O)c(Br)c(O)c(O)c12 (stereo unspecified) | 0.89µM | ? | 0 | ? | 0
O=C(CN(c1cccc(Br)c1)S(=O)(=O)c1ccccc1)N/N=C/c1cc([N+](=O)[O-])ccc1O | - | 0 | - | - | 50.1µM
COc1ccc(NC2CCCN(C(=O)c3ccc4[nH]c(C)c(C)c4c3)C2)cc1 (stereo unspecified) | 0 | 0 | 45µM | 40µM | ?
COc1cc(=O)n2c(-c3ccccc3)csc2n1 | 0 | 0 | 0 | 0 | 0[11.4 µM]
CN1CCN(c2nc(-c3cccc(C#N)c3)nc3ccccc23)CC1 | 0 | - | - | - | -
Cc1noc(C)c1C(=O)N1CCC2(CCCN(C(=O)Nc3cccc(C#N)c3)C2)CC1 | 0 | - | - | 0[12.7 µM] | -
CC(=O)c1ccccc1NC(=O)COC(=O)CCC1CCCC1 | - | 0 | - | - | 0
CCOC(=O)C(C)/C(C)=N/NC(N)=S (stereo unspecified) | 39.8µM | 0 | 0 | ? | 0
COc1ccc2[nH]c3c(c2c1)CCN1C(=O)N([C@@H](C)C(=O)NCc2ccccc2)C(=O)[C@]31C | 0 | 0 | 0 | - | 0
Cc1ccc(NC(=S)c2ccc3ccccc3n2)c(C)c1 | 22.4µM | 11.2µM | 12.6µM | 8.91µM | ?
COc1cc(/C=C2\C(=O)N(c3ccc(S(N)(=O)=O)cc3)N=C2C)ccc1OC(=O)c1ccco1 | ? | 0 | ? | ? | ?
Cc1cc(C)nc(SCC(=O)c2ccc(F)cc2F)n1 | 0 | 0 | 0 | 0 | 0
O=C(CSc1ccc(F)cc1)NC1CCCCC1 | 0 | 0 | 0 | 0 | 0
Cc1ccc(NC2CCCN(C(=O)c3ccc4nccnc4c3)C2)cc1C (stereo unspecified) | 0 | 0 | 0 | 0 | 0
O=C(c1ccco1)n1nc(-c2ccco2)nc1SCc1ccccc1 | 0 | 0 | 0 | 0 | 0
CCOc1ccc(C(C(=O)NC2CCCC2)N(CCCO)C(=O)c2ccc(-c3ccccc3)[nH]2)cc1 (stereo unspecified) | 0 | 0 | ? | 50µM | ?
Cc1c2cnccc2c(C)c2c1oc1ccccc12 | - | 0 | - | - | 0
O=C(COC(=O)c1ccc(Cl)nc1)Nc1nnc(-c2ccccc2)o1 | - | 0 | 50µM | 0 | 79µM
SMILES | Sfp inh | HP1b binding inh | BAZ2B block | G9a block | JMJD2A Tudor
O=C(Cn1cnc2sc(-c3ccccc3)cc2c1=O)NCc1ccco1 | 32µM | 8.9µM | ? | 13µM | 3.2µM
CC12CC3(O)OC(O1)C1(COC(=O)c4ccccc4)[C@@H]3CC21O[C@@H]1O[C@H](CO)[C@@H](O)[C@H](O)[C@H]1O | 0 | - | - | 0 | -
CCCOc1ccc(CCc2n[nH]c(=S)n2Cc2ccccc2)cc1 | 0 | 0 | 0 | ? | 0
Cc1ccc(N2CCN(CCCN3C(=O)C4CCCN4C3=O)CC2)cc1 (stereo unspecified) | 0 | 0 | ? | 8.9µM | 0
O=C(OC1Cc2c(O)cc(O)cc2OC1c1cc(O)c(O)c(O)c1-c1c(C2Oc3cc(O)cc(O)c3CC2O)cc(O)c(O)c1O)c1cc(O)c(O)c(O)c1 (stereo unspecified) | 40µM | - | - | - | -
Nc1c(C(=O)Nc2cccc(C(=O)O)c2)sc2nc3c(cc12)CCCC3 | 0 | 0 | 0 | 45µM | 0
O=C(OCCOc1cccc(Cl)c1)c1ccc2ncsc2c1 | 0 | 0 | 0 | 0 | 0
CCCOc1ccc(/C(O)=C2\C(=O)C(=O)N(c3ccccn3)C2c2ccccc2F)cc1C (stereo unspecified) | 0 | 0 | 0 | 79µM | ?
O=C(Cc1ccccc1)NNC(=O)C1CC=CCC1 (stereo unspecified) | 0 | 0 | 0 | 0 | 0
O=C1N=C(N2CCCCC2)S/C1=C/C1=Cc2ccccc2OC1 | 0 | 0 | 0 | ? | 0
Cc1ccc(Cn2c(SCc3ccc(C(=O)O)cc3)nc3cccnc32)cc1 | - | 0 | 0 | 0 | 0
Cc1ccc(C(c2sc3ncnn3c2O)N2CCCCC2)cc1 (stereo unspecified) | 0 | 0 | 0 | 0 | 0
CCC(=O)N1CCc2cc(S(=O)(=O)NC(Cc3ccccc3)C(=O)Nc3ccccc3C)ccc21 (stereo unspecified) | - | 0 | - | 0 | 0
Cc1c(Nc2scc(-c3ccccc3)[n+]2-c2ccccc2)c(=O)n(-c2ccccc2)n1C | ? | ? | 50.1µM | 28.2µM | 56.2µM
CCn1cc(C(=O)NCC(C)C)c(=O)c2cc(F)c(N3CCN(C(=O)c4ccco4)CC3)cc21 | 0 | 0 | 0 | 0 | 0
COc1ccc(CNc2ncc(-c3ccccc3)n2C)c(OC)c1OC | 0 | ? | 50.1µM | 7.08µM | 20µM
COc1ccc(CCCc2nnc(SCC(=O)Nc3cccc(F)c3C)o2)cc1 | - | 0 | 0 | 0 | ?
O=C(Nc1cccc(Cl)c1)N1Cc2ccccc2Oc2ncccc21 | - | 0 | 0 | 0 | 0
CCOC(=O)c1c(NC(=O)c2noc(C)c2[N+](=O)[O-])sc(C(C)=O)c1C | 0 | 0 | 0 | 39.8µM | 0
Cn1c(SCc2ccccc2)nc2c1c(=O)[nH]c(=O)n2C | 0 | 0 | 0 | 0 | 0
CCc1cc(CNC(=O)CC2C(=O)NCCN2Cc2ccc(-c3ccccc3)cc2)on1 (stereo unspecified) | 0 | 0 | 0 | 50µM | 0
CCN(CC)CCNC(=O)c1ccc(NC(=O)c2ccc(Cl)c(S(=O)(=O)N3CCCCCC3)c2)cc1 | 50.1µM | 0 | 0 | - | ?
COc1cc(OC)c(OC)cc1/C=N/n1c(-c2n[nH]c3c2CCC3)n[nH]c1=S | 22.4µM | 0 | 0 | 1.58µM | 3.16µM
CC1(OC(=O)CCc2ccccc2)C(=O)C=C2C=C(c3ccc(C#N)cc3)OC=C2C1=O (stereo unspecified) | 0 | - | - | - | -
Cc1ccc(NS(=O)(=O)c2ccc(N3C(=O)CCC3=O)cc2)cc1 | 0 | 0 | 0 | 50µM | 0
O=C(Nc1ccc(N2CCOCC2)cc1N1CCOCC1)c1ccccc1 | - | 0 | - | - | 0
NC(=O)c1ccsc1N | 20µM | - | 0 | 0[0.501 µM] | -
O=S(=O)(c1ccc(F)cc1)N1CCC(c2nc3ccccc3[nH]2)CC1 | 0 | 0 | 0 | 0 | 0

Screening results from PubChem BioAssay.
